The text below walks through data of PubChem BioAssay (NCI).

Compounds without any hit were thinned out: in the full panel of roughly 83,000, 20% have a hit.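 Results are percent growth after 48 hours of single-concentration exposure. 100 means growth as in untreated cells, lower positive values show inhibition; negative values down to -100 show cell death.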 Unmarked numbers belong to inactive results. Calls of active or inactive are those of the source. Rule for the calls: active = growth percent below 10; inactive = the rest.

This assay relates to MALME-3M melanoma. Briefly: NCI-60 one-dose screen, 48 h (100 = growth as untreated, 0 = no growth, -100 = all killed). Particulars: 10 µM unless noted.
Take `Cc1cc(-c2nc3ccccc3s2)ccc1NC(=O)COc1ccc(Cl)cc1`: the growth is 106%. As to `C[C@H](CCC(=O)O)[C@H]1CC[C@H]2[C@@H]3CC[C@@H]4/C(=C\c5ccco5)C(=O)/C(=C\c5ccco5)C[C@]4(C)[C@H]3CC[C@]12C`, the growth is 58.1%.

In the case of `COc1cc2c(c(OC)c1OC)-c1ccc(N=NC(N)=S)c(=O)cc1[C@@H](NC(C)=O)CC2`, the growth is 61.2%. As for `c1ccc(CSc2ncnc3nc[nH]c23)nc1`, the growth is 103%. For `CC(=O)Nc1ccc2c(c1)c(NC(C)=O)nn2C(=O)Nc1ccc(Cc2ccccc2)cc1`, the growth was 86.5%. For the compound `COc1cc2c(=O)n(CC3CCCCC3)c3c4cc[nH]c4ncc3c2cc1OC`, the growth is 65.9%. The value for `COC1/C=C\OC2(C)Oc3c(C)c(O)c4c(O)c(c(CN(C)CCO)c(O)c4c3C2=O)NC(=O)/C(C)=C\C=C/C(C)C(O)C(C)C(O)C(C)C(OC(C)=O)C1C` (configuration not stated) was 84.2%; that for `Cc1cc(N/N=C/c2nc(-c3ccc(Cl)cc3)oc2C)c2cc(Cl)ccc2n1` was -14.2% (active). Take `C=C1CC[C@@H]2[C@](C)(COC(C)=O)[C@H](OC(C)=O)CC[C@@]2(C)[C@@H]1CC(NCc1ccc(F)cc1)C1=CCOC1=O` (some centres not stated): the growth is 65.1%. On to `Cn1c2c(Cl)c(Cl)ccc2c2ccn3c(=O)c4ccccc4nc3c21`, for which the growth was 102%. The same measure for `CCOC(=O)Cc1cnn(C)c1NC(=O)c1ccc(Cl)cc1NC(C)=O`: 105%.

For the compound `COc1ccc(-c2cc(NC(=O)Nc3ccc(O)cc3)no2)cc1`, the growth was 78%.
